In PubChem BioAssay AID652104 (National Center for Advancing Translational Sciences (NCATS), 2013):
Several values for one entry are separate records, joined by “and”; a condition that tells them apart may be missing. Equal entries are not always repeated. Out of some 410,000 compounds screened, about 7,200 (1.8%) were called active. Another 7% or so got no clear call; they are omitted. Shown is part of a subset that was picked to be rich in actives. Where a call stands in place of a potency, no number is given. A number with no mark means an inactive call. Calls follow the shape of the dose curve; as a rule, active = well fitted activation curve with a large enough effect; inconclusive = small, poorly fitted or top-dose-only effect, or another doubt; inactive = no such curve, though single readings can be large or run the other way.

Experiment: qHTS of TDP-43 Inhibitors; also: nearly all actives have a fitted effect of over 50% in size
Settings: TDP-43 expressing yeast growth rescue, BacTiter-Glo, 24 h; series mostly up to 46.1 µM
Outline: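 In this qHTS, compounds that restore growth of yeast expressing TDP-43 appear as activators. Cells (OD600=0.02, galactose medium, raffinose-pregrown) are incubated with compound 24 hr at 30 deg C and growth is quantified by BacTiter-Glo.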
Potency is read from the fitted curve at half-maximal effect.

Row | SMILES | Potency | growth rescue (activation)
1 | Nc1c(C(=O)O)cnn1-c1ccccc1 | inactive | 
2 | Cc1ccc(NC(=O)CN2C(=O)C(c3ccc(F)cc3)=NC23CCCCCC3)c(C)c1 | inactive | 
3 | COc1ccccc1CNC(=O)CCCn1c(=O)c2ccccc2n(CC(=O)Nc2ccc(C)cc2Cl)c1=O | inactive | 
4 | Cc1ccc(-n2ncc3c(=O)n(Cc4cccc(C(F)(F)F)c4)cnc32)cc1C | inactive | 
5 | CCOc1ccc(NC(=O)c2c(NC(=O)Cc3ccccc3)sc3c2CCCCC3)cc1 | inactive | 
6 | CCOc1cc(CNC(=O)c2sc3ncnc(N(C)C4CCCCC4)c3c2C)ccc1OC | inactive | 
7 | CSc1cccc(NC(=S)N(Cc2ccccc2)Cc2ccccn2)c1 | 20 µM (active) | 
8 | O=S(=O)(Cc1ccc(Cl)cc1Cl)c1ccc(Cl)cc1 | inactive | 
9 | O=c1cc(Cn2nnc(-c3ccc(Cl)cc3)n2)nc2sccn12 | 11.2 µM (active) | 
10 | COc1ccc(NC(=O)CSc2nccn2C2CCCC2)cc1OC | inactive | 
11 | CN(C)CCCNC(=S)N1CCN(c2nc(-c3ccccc3)cs2)CC1 |  | -17.3% [at 1.82 µM]
12 | CCOC(=O)c1cnc2c(C)cc(C)cc2c1Nc1ccc(N2CCOCC2)cc1 | inactive | 
13 | O=S(=O)(c1cccc(C(F)(F)F)c1)N1c2ccccc2-n2cccc2C1c1cccnc1 (stereo not drawn) | 25.1 µM (active) | 
14 | CC(=O)Nc1ccc(NC(=O)C2CCCN2S(=O)(=O)c2cccc(C(F)(F)F)c2)cc1 (stereo not drawn) | inactive | 
15 | COc1cn(CC(=O)Nc2cccc(C)c2C)c(CN2CCCCC2)cc1=O | inactive | 
16 | O=C(NCc1ccccc1)c1cc(-c2cccc(Cl)c2)on1 | inactive | 
17 | CCCCC(CC)CNC(=O)C1CCN(S(=O)(=O)c2cccc3nsnc23)CC1 (stereo not drawn) | inactive | 
18 | Cc1cccc(NC(=O)CSC(N)=O)c1C | inactive | 
19 | CC(/C=C/c1ccco1)=N/NC(=O)C1COc2ccccc2O1 (stereo not drawn) | inactive | 
20 | CCc1c(-c2ccc(F)cc2)ncn1Cc1cccc(-c2ccccc2)c1 | 15.8 µM (active) | 
21 | CN(C(=O)c1ccccc1)c1nccnc1C#N | inactive | 

Row | SMILES | Potency | growth rescue (activation)
22 | CCc1ccc(C(=O)NNC(=O)C2CCN(c3ncnc4sc(C)c(C)c34)CC2)cc1 | inactive | 
23 | CCC(=O)N1CCc2cc(CNS(=O)(=O)c3ccc(Br)s3)ccc21 | 11.2 µM (active) | 
24 | Cc1ccc(NC(=O)C2CC(c3ccc(F)cc3)=NO2)cc1 (stereo not drawn) | inactive | 
25 | COc1cc([N+](=O)[O-])ccc1NC(=O)COC(=O)CCOc1ccc(C)cc1 | 17.8 µM (active) | 
26 | Cc1ccc(C(=O)Nc2ccccc2F)cc1S(=O)(=O)N1CCOCC1 | inactive | 
27 | O=C(Cn1c(-c2cccs2)cc2ccccc21)NCCc1ccc(Cl)cc1 | inactive | 
28 | Cc1cc2c(cc3c(SCc4cccc(Cl)c4)nnc(C)n32)o1 | 20 µM (active) | 
29 | O=C(CCc1nc(CN2CCN(S(=O)(=O)c3ccc(F)cc3)CC2)no1)N1CCCCC1 | inactive | 
30 | COc1cc(CN(CC2CCCO2)C(=O)c2ccccc2F)cc(OC)c1OC (stereo not drawn) | inactive | 
31 | Cc1ccc(-n2cc3ccc([N+](=O)[O-])cc3n2)cc1 | 15.8 µM (active) | 
32 | COc1ccccc1OCCC(=O)OCC(=O)NC(=O)NC(C)(C)C | inactive | 
33 | COc1ccc(S(=O)(=O)Nc2cc3c(C(=O)OC(C)C)c(C)oc3c3ccccc23)cc1 | inactive | 
34 | CCOC(=O)c1ccc[n+](CC(=O)Nc2ccccc2OC(F)F)c1 |  | 1.27% [at 0.397 µM]
35 | O=C(Nc1cccc(-c2nc3ccccc3o2)c1)c1cccc(Br)c1 | inactive | 
36 | Cc1oc(C(N)=O)cc1COc1ccc(C(N)=O)cc1 | inactive | 
37 | COc1cccc(C2=CC(=O)C[C@H](c3ccc(OC)c(OC)c3)C2)c1 | 15.8 µM (active) | 
38 | Cc1c(NS(=O)(=O)c2ccc(Cl)cc2)c(=O)n(-c2ccccc2)n1C | inactive | 
39 | Cc1cc(-c2n[nH]c(=S)n2/N=C/C(Br)=C/c2ccccc2)n[nH]1 | 35.5 µM (active) | 
40 | Cc1cc(C)cc(-n2c(SCC(=O)NCC3CCCO3)nc3c([nH]c4ccccc43)c2=O)c1 (stereo not drawn) | inactive | 
41 | Cc1ccc(Cl)cc1NC(=O)CCS(=O)(=O)c1ccc(Br)s1 | inactive | 
42 | CCCC12CN3CC(CCC)(CN(C1)C3c1c[nH]c3ccc(OC)cc13)C2=O (stereo not drawn) | inactive | 

Row | SMILES | Potency | growth rescue (activation)
43 | CCOCCCNC(=O)c1c(NC(=O)Cc2coc3c(C)c(C)ccc23)sc2c1CCC2 | inactive | 
44 | NC(=O)C1CCN(C(=O)c2ccc(F)c(S(=O)(=O)N3CCOCC3)c2)CC1 | inactive | 
45 | CC1CCN(c2ccc(S(=O)(=O)Nc3cc(C(=O)O)cc(C(=O)O)c3)cc2[N+](=O)[O-])CC1 | inactive | 
46 | COc1cccc(-c2cc(C(=O)N3CCN(c4ccccc4OC)CC3)no2)c1 | 22.4 µM (active) | 
47 | CCOC(=O)c1ccc(NC(=O)c2c(NCc3cccs3)sc3c2CCCC3)cc1 | inactive | 
48 | CC(C)c1ccc(OCC(=O)N(Cc2ccc(N(C)C)cc2)C2CCS(=O)(=O)C2)cc1 (stereo not drawn) | inactive | 
49 | Cc1cc(C)cc(OC(C)C(=O)Nc2nc3c(s2)CCCC3)c1 (stereo not drawn) | inactive | 
50 | Cc1cn(C)c(CC(=O)NCc2ccccc2)c1C(=O)O | inactive | 
51 | CC(C)CC(=O)NC(=S)NNC(=O)c1cccc([N+](=O)[O-])c1 |  | -4.92% [at 9.22 µM]
52 | COc1ccc(N2CCN(C3=NS(=O)(=O)C(c4cccc(Br)c4)=C3C)CC2)cc1 | inactive | 
53 | CCOC(=O)c1ccc(N2C(=O)CC(N(C)Cc3ccccc3)C2=O)cc1 (stereo not drawn) | 2.82 µM (active) | 
54 | Cc1ccc(Nc2ccc3cc(S(=O)(=O)N4CCCCC4)ccc3n2)cc1F | inactive | 
55 | CN(C)c1ccnc2sc(C(=O)c3ccccc3)c(N)c12 | 6.31 µM (active) | 
56 | O=C(Cn1c(=O)n(-c2ccc(F)cc2)c(=O)c2sccc21)Nc1cccc(C(F)(F)F)c1 | inactive | 
57 | Cc1cc(C)c(-c2n[nH]c3c2C(c2ccccc2F)N(CCO)C3=O)c(O)c1 (stereo not drawn) | inactive | 
58 | COc1ccc(CCN2C(=O)N(c3cccc(OC)c3)C(=O)C2CC(=O)Nc2ccccc2)cc1 (stereo not drawn) | inactive | 
59 | CCc1ccccc1NC(=O)/C(=C/c1ccccc1)c1ccccc1 | inactive | 
60 | Cc1cc2n(n1)C(c1cc(C(C)(C)C)c(O)cc1O)Nc1ccccc1-2 (stereo not drawn) | inactive | 
61 | CCOC(=O)c1ccc(-n2c(CCC(=O)O)ccc2-c2ccccc2)cc1 | 25.1 µM (active) and 35.5 µM (active) | 
62 | Cc1ccc(C(=O)Nc2ccc(OCc3cc(=O)n4c(C)csc4n3)cc2)cc1 | inactive | 
63 | CSc1ccccc1-c1nnc(NC(=O)c2ccc3c(c2)OCCO3)o1 | inactive | 
